Several values for one entry are separate records, joined by “and”; a condition that tells them apart may be missing. Equal values may be shown once. Records with an inconclusive call do not appear. Where a call stands in place of a potency, no number is given. Values without a mark were called inactive. Activity calls are given as the source filed them. The call rests on the fitted dose curve; in most records, active means well fitted curve in the direction sought with a large enough effect in the repeat runs; inconclusive means weak or mixed curves; inactive means no such curve, though single readings can be large; an effect the other way counts as inactive or inconclusive.
Potency means the concentration at half of the fitted maximal effect.

The nature of the first test: qHTS RealTime-Glo MT Cell Viability Assay in HEK293 cells - 40 hour (AID 1224874). Further: nearly all actives have a fitted effect of over 50% in size. As to conditions: RealTime-Glo luminescence; max response: active compounds read low. The gist of the method:
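Kinetic, non-lysing viability readout. Seed HEK293 (600/well) with reagent, incubate 5 h at 37 C/5% CO2, pin 23 nL compound in DMSO, incubate at 37 C, read luminescence at 0, 8, 16, 24, 32, 40 h.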
`C#C[C@]1(O)CC[C@H]2[C@@H]3CCc4cc(OC)ccc4[C@H]3CC[C@@]21C`: the Potency was 24.5 µM (active) and 19 µM (active).
For `O=C(c1ccccc1)c1ccccc1O`, the max response was -15.9% and -14.9%.
With `CCCCc1oc2ccccc2c1C(=O)c1cc(I)c(OCCN(CC)CC)c(I)c1`, the Potency is 34.9 µM (active) and 23.9 µM (active).
In the case of `CCCCC(CC)COC(=O)c1ccc(N(C)C)cc1` (stereo not given), the max response is -14.3% and -13.1% and -14.9%.
Take `C=CC(C)(CCC=C(C)C)OC(C)=O` (stereo not given): the max response was 4.78% and 0.789%.
On to `CC(=O)c1ccccn1`, for which the max response was 3.52% and 4.42%.
On the same count and under the same terms, in the case of `OC[C@H]1O[C@@H]2O[C@H]3[C@H](O)[C@@H](O)[C@@H](O[C@H]4[C@H](O)[C@@H](O)[C@@H](O[C@H]5[C@H](O)[C@@H](O)[C@@H](O[C@H]6[C@H](O)[C@@H](O)[C@@H](O[C@H]7[C@H](O)[C@@H](O)[C@@H](O[C@H]8[C@H](O)[C@@H](O)[C@@H](O[C@H]1[C@H](O)[C@H]2O)O[C@@H]8CO)O[C@@H]7CO)O[C@@H]6CO)O[C@@H]5CO)O[C@@H]4CO)O[C@@H]3CO` it was 3.33%.
With `O=C(Nc1ccc([N+](=O)[O-])cc1Cl)c1cc(Cl)ccc1O`, the Potency is 2.19 µM (active) and 827 nM (active).
Turning to `Brc1cc(Oc2cc(Br)c(Br)c(Br)c2Br)c(Br)c(Br)c1Br`, the max response is -1.03% and -0.229%.
Regarding `CCC(C)c1ccccc1O` (stereo not given), the max response is -13% and 2.84%.
Regarding `S=C(NC1CCCCC1)NC1CCCCC1`, the Potency is 17 µM (active) and 21.9 µM (active).
For `CCCCOCCOCCO`, the max response was 0.043% and 0.397%.
With `O=C(COc1ccc(Cl)cc1)N1CCN(Cc2ccc3c(c2)OCO3)CC1`, the Potency was 38.9 µM (active).
Same read-out and setting: in the case of `O=C(c1ccc(OCCN2CCCCC2)cc1)c1c(-c2ccc(O)cc2)sc2cc(O)ccc12` it was 17.4 µM (active) and 21.9 µM (active) and 23.9 µM (active); in that of `CC(C)OC(=O)C(C)(C)Oc1ccc(C(=O)c2ccc(Cl)cc2)cc1`, 24.5 µM (active) and 19 µM (active); in that of `O=C(/C=C/C=C/c1ccc2c(c1)OCO2)N1CCCCC1`, 55.1 µM (active).

Another test can be described thus: A CellTox Green Cytotoxicity Assay to monitor cytotoxicity in HEK293 cells - 24 hour (AID 1224875). Further: nearly all actives have a fitted effect of over 45% in size. The settings on record: CellTox Green fluorescence; series mostly up to 76.8 µM. The method, boiled down: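 Real-time, in one plate: 600 HEK293 cells/well with dead-cell DNA dye, pinned compound after 5 h, 37 C incubation over 40 h; viable cells give no appreciable fluorescence.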
Take `CCC(C)OC(=O)c1ccc(O)cc1` (stereo not given): the Potency entry is “inactive”.
Still for that read-out and setting: in the case of `C/C=C/C(=O)O` it was “inactive”; in that of `Cc1cccc(N(C)C(=S)Oc2ccc3ccccc3c2)c1`, “inactive”; in that of `O=C=Nc1ccc(Cc2ccc(N=C=O)cc2)cc1`, “inactive”.
On the same count and under the same terms, in the case of `O=CCc1ccccc1` it was “inactive”; in that of `CC(C(=O)O)c1cccc(C(=O)c2ccccc2)c1` (stereo not given), “inactive”; in that of `c1cc(N(CC2CO2)CC2CO2)ccc1OCC1CO1` (stereo not given), “inactive”.
Consider `Nc1ccccc1N`, for which the Potency is 50.1 µM (active).
On the same count and under the same terms, in the case of `CCOCCOCCO` it was “inactive”.
As for `CN(C)C(=N)N=C(N)N`, the Potency result is “inactive”.
Regarding `COC(C)COC(C)COC(C)CO` (stereo not given), the Potency result was “inactive”.
As for `O=C1c2cccc(O)c2C(=O)c2c(O)cccc21`, the Potency entry is “inactive”.
The same measure, in the same setting: in the case of `O=C(O)c1ccccc1Nc1cccc(C(F)(F)F)c1` it was “inactive”.
As for `Cc1ccc2c(n1)Oc1ccc(C(C)C(=O)OCC(=O)N(C)C)cc1C2` (stereo not given), the Potency result is “inactive”.
The same measure, in the same setting: in the case of `O=C(Nc1ccc(Cl)cc1)Nc1ccc(Cl)c(Cl)c1` it was “inactive”; in that of `C#C[C@]1(O)CC[C@H]2[C@@H]3CCc4cc(OC)ccc4[C@H]3CC[C@@]21C`, “inactive”.
The same measure, in the same setting: in the case of `O=C(c1ccccc1)c1ccccc1O` it was “inactive”.
Regarding `C#C[C@]1(O)CC[C@H]2[C@@H]3CCC4=Cc5oncc5C[C@]4(C)[C@H]3CC[C@@]21C`, the Potency entry was “inactive”.
The same measure, in the same setting: in the case of `CCCCC(CC)COC(=O)c1ccc(N(C)C)cc1` (stereo not given) it was “inactive”.
Turning to `C=CC(C)(CCC=C(C)C)OC(C)=O` (stereo not given), the Potency result was “inactive”.
On to `COc1ccccc1/C=C/C=O`, for which the Potency result is “inactive”.
Same read-out and setting: in the case of `CC(=O)c1ccccn1` it was “inactive”.
Same read-out and setting: in the case of `CC(=O)Oc1ccccc1C(=O)Nc1ncc([N+](=O)[O-])s1` it was “inactive”; in that of `CC(C)Oc1ccc2c(=O)c(-c3ccccc3)coc2c1`, “inactive”.
On to `Oc1ccc(O)cc1`, for which the Potency result is “inactive”.
On to `OC[C@H]1O[C@@H]2O[C@H]3[C@H](O)[C@@H](O)[C@@H](O[C@H]4[C@H](O)[C@@H](O)[C@@H](O[C@H]5[C@H](O)[C@@H](O)[C@@H](O[C@H]6[C@H](O)[C@@H](O)[C@@H](O[C@H]7[C@H](O)[C@@H](O)[C@@H](O[C@H]8[C@H](O)[C@@H](O)[C@@H](O[C@H]1[C@H](O)[C@H]2O)O[C@@H]8CO)O[C@@H]7CO)O[C@@H]6CO)O[C@@H]5CO)O[C@@H]4CO)O[C@@H]3CO`, for which the Potency result was “inactive”.
As to `CN(C)CCC=C1c2ccccc2CCc2ccccc21`, the Potency entry was “inactive”.
The same measure, in the same setting: in the case of `O=C(Nc1ccc([N+](=O)[O-])cc1Cl)c1cc(Cl)ccc1O` it was “inactive”.
The same measure, in the same setting: in the case of `Brc1cc(Oc2cc(Br)c(Br)c(Br)c2Br)c(Br)c(Br)c1Br` it was “inactive”; in that of `S=C(NC1CCCCC1)NC1CCCCC1`, “inactive”.
Still for that read-out and setting: in the case of `CCCCOCCOCCO` it was “inactive”; in that of `O=C(COc1ccc(Cl)cc1)N1CCN(Cc2ccc3c(c2)OCO3)CC1`, “inactive”; in that of `CC(C)OC(=O)C(C)(C)Oc1ccc(C(=O)c2ccc(Cl)cc2)cc1`, “inactive”.
Turning to `O=C(/C=C/C=C/c1ccc2c(c1)OCO2)N1CCCCC1`, the Potency entry was “inactive”.
